From PubChem BioAssay (NCATS)
Inconclusive results are not listed. Entries that show only a call come without a potency. Activity calls are given as the source filed them. Unless noted, calls follow the shape of the full dose curve. Square brackets hold non-standard residues; d marks the D form. Peptide text beside a SMILES is read from it. * marks the point of attachment. Sta = CC(C)C[C@H](N)[C@@H](O)CC(=O)O; Isovaleryl = CC(C)CC(=O)*

Tests used:
[1] = NS1 protein of Zika virus - qHTS assay to identify small molecule inhibitors in human HEK 293 cells (AID 1347053; active = well fitted curve in the direction sought with a large enough effect; an effect the other way counts as inactive or inconclusive; also: series mostly up to about 46 µM; nearly all actives have a fitted effect of over 55% in size)
Procedure, shortened: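 HEK 293 cells, seeded 20 h at 37 C, were pretreated with compound 1 h, then infected with ZIKV MR766 (MOI = 0.5) for 24 h. NS1 was read by TR-FRET with two anti-NS1 antibodies, normalized to uninfected and infected wells.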

[2] = qHTS for Inhibitors of the Functional Ribonucleoprotein Complex (vRNP) of Lassa (LASV) Arenavirus: LASV Primary Screen - GLuc reporter signal (AID 1347082; calls by dose curve; tested in HEK293 reporter line; also: series mostly up to about 57 µM; nearly all actives have a fitted effect of over 60% in size)
[3] = biological target: Nucleoprotein (Lymphocytic choriomeningitis virus (strain Armstrong)) (UniProt P09992); assay: qHTS for Inhibitors of the Functional Ribonucleoprotein Complex (vRNP) of Lymphocytic Choriomeningitis Arenaviruses (LCMV): LCMV Primary Screen - GLuc reporter signal (AID 1347086); also: series mostly up to about 57 µM; nearly all actives have a fitted effect of over 70% in size
[4] = qHTS of pediatric cancer cell lines to identify multiple opportunities for drug repurposing: Primary screen for U-2 OS cells (AID 1347096; active = well fitted curve in the direction sought with a large enough effect; an effect the other way counts as inactive or inconclusive; also: nearly all actives have a fitted effect of over 50% in size)
Procedure, shortened: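 Cells (500-1,000/well) rested 5 h, then received compounds for 48 h; metabolically active cells were measured by CellTiter-Glo luminescence. Final concentrations spanned up to 46 µM (MIPE, 11-point) or 0.59 nM-46 µM (NPC, 8-point) in primary screens, 11-point in follow-ups.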

[5] = qHTS for Inhibitors of the Functional Ribonucleoprotein Complex (vRNP) of Lassa (LASV) Arenavirus: Viability assay - alamar blue signal for LASV Primary Screen (AID 1347083; calls by dose curve; tested in HEK293 reporter line; also: nearly all actives have a fitted effect of over 80% in size; also: potency is read from the fitted curve at half-maximal effect)
[6] = qHTS for Inhibitors of the Functional Ribonucleoprotein Complex (vRNP) of Lymphocytic Choriomeningitis Arenaviruses (LCMV): Viability assay - alamar blue signal for LCMV Primary Screen (AID 1347085; calls by dose curve; tested in HEK293 reporter line; also: nearly all actives have a fitted effect of over 80% in size; also: potency is read from the fitted curve at half-maximal effect)

Sequence of Nucleoprotein (Lymphocytic choriomeningitis virus (strain Armstrong)) (P09992 whole entry, looked up): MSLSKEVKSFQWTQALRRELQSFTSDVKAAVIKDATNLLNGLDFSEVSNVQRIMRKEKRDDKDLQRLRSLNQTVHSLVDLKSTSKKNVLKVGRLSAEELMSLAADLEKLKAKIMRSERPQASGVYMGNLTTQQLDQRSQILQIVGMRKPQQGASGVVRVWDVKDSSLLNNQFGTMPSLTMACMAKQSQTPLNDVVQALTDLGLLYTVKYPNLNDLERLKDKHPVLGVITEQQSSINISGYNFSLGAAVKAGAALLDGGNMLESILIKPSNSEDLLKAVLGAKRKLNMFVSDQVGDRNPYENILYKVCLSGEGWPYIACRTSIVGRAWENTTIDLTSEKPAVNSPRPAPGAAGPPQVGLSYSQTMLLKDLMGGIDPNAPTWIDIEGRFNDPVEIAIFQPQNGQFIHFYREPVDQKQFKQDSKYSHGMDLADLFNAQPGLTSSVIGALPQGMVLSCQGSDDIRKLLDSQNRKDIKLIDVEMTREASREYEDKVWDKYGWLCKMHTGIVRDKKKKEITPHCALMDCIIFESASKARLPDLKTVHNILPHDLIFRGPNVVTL

For `CC[C@]1(O)CC[C@H]2[C@@H]3CCC4=CCCC[C@@H]4[C@H]3CC[C@@]21C`, the Potency [1] was “inactive”, the Potency [2] was “inactive” and the Potency [3] was “inactive”. For the same compound, the Potency [4] was “inactive”.
In the case of `O=c1ccc2ccccc2o1`, the Potency [2] is reported as “inactive”, the Potency [5] is reported as “inactive” and the Potency [6] is reported as “inactive”. For the same compound, the Potency [3] was “inactive”.
For `COc1cccc2c1C(=O)c1c(O)c3c(c(O)c1C2=O)C[C@@](O)(C(=O)CO)C[C@@H]3O[C@H]1C[C@H](N)[C@H](O[C@@H]2CCCCO2)[C@H](C)O1`, the Potency [2] was “inactive”.
With `CC(=C(CCOC(=O)C(C)C)SSC(CCOC(=O)C(C)C)=C(C)N(C=O)Cc1cnc(C)nc1N)N(C=O)Cc1cnc(C)nc1N` the Potency [2] was “inactive” and the Potency [5] was “inactive”.
In the case of `CCNC(=O)N1CCN(CCCC(c2ccc(F)cc2)c2ccc(F)cc2)CC1`, the Potency [2] is reported as “inactive”, the Potency [5] is reported as “inactive” and the Potency [6] is reported as “inactive”.
With `COCCOC(=O)C1=C(C)NC(C)=C(C(=O)OC/C=C/c2ccccc2)C1c1cccc([N+](=O)[O-])c1` (stereo not given) the Potency [2] was “inactive”, the Potency [5] was “inactive” and the Potency [6] was “inactive”.
In the case of `CCN(CC)CCOc1ccc2c(c1)C(=O)c1cc(OCCN(CC)CC)ccc1-2`, the Potency [2] is reported as “inactive”.
With `CN1CCCC(CC2c3ccccc3Sc3ccccc32)C1` (stereo not given) the Potency [2] was “inactive”.
In the case of `NC(=O)C1(N2CCCCC2)CCN(CCCN2c3ccccc3CCc3ccc(Cl)cc32)CC1`, the Potency [2] is reported as “inactive”.
In the case of `CCCCc1ccc2nc(NC(=O)OC)[nH]c2c1`, the Potency [2] is reported as “inactive”, the Potency [5] is reported as 0.0685 µM (active) and the Potency [6] is reported as 0.0385 µM (active).
With `Oc1c(Cl)cc(Cl)cc1Sc1cc(Cl)cc(Cl)c1O` the Potency [2] was “inactive” and the Potency [5] was “inactive”.
With `O=C(O)[C@H](O)[C@@H](O)[C@H](O[C@@H]1O[C@H](CO)[C@H](O)[C@H](O)[C@H]1O)[C@H](O)CO` the Potency [2] was “inactive”, the Potency [5] was “inactive” and the Potency [6] was “inactive”. For the same compound, the Potency [3] was “inactive”.
With `CCOC(=O)C1=C(C)NC(C)=C(C(=O)OCC)C1c1ccccc1/C=C/C(=O)OC(C)(C)C` the Potency [2] was “inactive”, the Potency [5] was “inactive” and the Potency [6] was “inactive”.
With `Cc1c(C(=O)NN2CCCCC2)nn(-c2ccc(Cl)cc2Cl)c1-c1ccc(Cl)cc1` the Potency [2] was “inactive”, the Potency [5] was “inactive” and the Potency [6] was “inactive”.
For `C[C@H](N)[C@H](O)c1cccc(O)c1`, the Potency [2] was “inactive”, the Potency [5] was “inactive” and the Potency [6] was “inactive”. For the same compound, the Potency [3] was “inactive”.
In the case of `CCCCOc1cc(C(=O)NCCN(CC)CC)c2ccccc2n1`, the Potency [2] is reported as “inactive” and the Potency [5] is reported as “inactive”.
With `O=C(O)C(Cc1cc(I)c(O)c(I)c1)c1ccccc1` (stereo not given) the Potency [2] was “inactive”.
In the case of `c1ccc(-c2ccc(C(c3ccccc3)n3ccnc3)cc2)cc1` (stereo not given), the Potency [2] is reported as “inactive”, the Potency [5] is reported as “inactive” and the Potency [6] is reported as “inactive”.
In the case of `C#CC1(O)CC[C@H]2[C@@H]3CCC4=CCCC[C@@H]4[C@H]3CC[C@@]21C` (stereo not given in full), the Potency [2] is reported as “inactive”, the Potency [5] is reported as “inactive” and the Potency [6] is reported as “inactive”. For the same compound, the Potency [3] was “inactive”.
For `Nc1nc2ccccc2n1Cc1ccc(F)cc1`, the Potency [2] was “inactive” and the Potency [5] was “inactive”.
For `C[C@@H](C1=C(CCN(C)C)Cc2ccccc21)c1ccccn1`, the Potency [2] was “inactive” and the Potency [5] was “inactive”.
In the case of `O=C(Nc1ncc([N+](=O)[O-])s1)c1cccs1`, the Potency [2] is reported as “inactive”, the Potency [5] is reported as “inactive” and the Potency [6] is reported as “inactive”.
For `COc1ccc2c(c1)c(CC(=O)O)c(C)n2C(=O)c1ccc(Cl)cc1`, the Potency [2] was “inactive”, the Potency [5] was “inactive” and the Potency [6] was “inactive”. The Potency [3] was “inactive”.
For `CC(C)=CCNc1ncnc2c1ncn2[C@@H]1O[C@H](CO)[C@@H](O)[C@H]1O`, the Potency [2] was “inactive”.
With `CCCCCCOC(=O)NC(=N)c1ccc(NCc2nc3cc(C(=O)N(CCC(=O)OCC)c4ccccn4)ccc3n2C)cc1` the Potency [2] was “inactive”, the Potency [5] was “inactive” and the Potency [6] was “inactive”. The Potency [3] was “inactive”.
In the case of `COc1ccc(/C=C/C(=O)c2ccc(OC)cc2OC)cc1`, the Potency [2] is reported as “inactive”, the Potency [5] is reported as “inactive” and the Potency [6] is reported as “inactive”.
In the case of `CC[C@H](NC(C)C)[C@H](O)c1ccc(O)c2[nH]c(=O)ccc12`, the Potency [2] is reported as “inactive”, the Potency [5] is reported as “inactive” and the Potency [6] is reported as “inactive”. For the same compound, the Potency [3] was “inactive”.
For `CCCCC(CC)COC(=O)C(C#N)=C(c1ccccc1)c1ccccc1` (stereo not given), the Potency [2] was “inactive”.
For `COC(=O)C1=C(C)NC(C)=C(C(=O)OC(C)(C)CN(C)CCC(c2ccccc2)c2ccccc2)C1c1cccc([N+](=O)[O-])c1` (stereo not given), the Potency [2] was “inactive”, the Potency [5] was “inactive” and the Potency [6] was “inactive”.
In the case of `CCOc1ccc(Cc2nccc3cc(OCC)c(OCC)cc23)cc1OCC`, the Potency [2] is reported as “inactive”, the Potency [5] is reported as “inactive” and the Potency [6] is reported as “inactive”.
With `C=CCNc1nc(NCC=C)nc(N2CCN(C(c3ccc(F)cc3)c3ccc(F)cc3)CC2)n1` the Potency [2] was “inactive”, the Potency [5] was “inactive” and the Potency [6] was “inactive”.
For `CC(O)Cn1cnc2c1c(=O)n(C)c(=O)n2C` (stereo not given), the Potency [2] was “inactive”, the Potency [5] was “inactive” and the Potency [6] was “inactive”. The Potency [3] was “inactive”.
For `CCOC(=O)[C@@](C)(N)Cc1ccc(O)c(O)c1`, the Potency [2] was “inactive”, the Potency [5] was “inactive” and the Potency [6] was “inactive”. The Potency [3] was “inactive”.
For `CC(C(O)c1ccccc1)N(C)CCOC(c1ccccc1)c1ccccc1` (stereo not given), the Potency [2] was “inactive”.
With `OC[C@H]1O[C@@H](n2cnc3c(=S)nc[nH]c32)[C@H](O)[C@@H]1O` the Potency [2] was “inactive”.
With `COC(=O)[C@H]1[C@H]2C[C@@H]3c4[nH]c5cc(OC)ccc5c4CCN3C[C@H]2C[C@@H](OC(=O)/C=C/c2ccc(O)c(OC)c2)[C@@H]1OC` the Potency [2] was “inactive”.
In the case of `COC(=O)Nc1nc2ccc(Sc3ccccc3)cc2[nH]1`, the Potency [2] is reported as “inactive”, the Potency [5] is reported as 5.44 µM (active) and the Potency [6] is reported as 5.44 µM (active).
With `Cc1nc2n(c(=O)c1CCN1CCC(C(=O)c3ccc(F)cc3)CC1)CCS2` the Potency [2] was “inactive”, the Potency [5] was “inactive” and the Potency [6] was “inactive”.
For `NCc1ccccc1Sc1ccccc1CO`, the Potency [2] was “inactive”, the Potency [5] was “inactive” and the Potency [6] was “inactive”. For the same compound, the Potency [3] was “inactive”.
With `c1cnc(N2CCN(Cc3ccc4c(c3)OCO4)CC2)nc1` the Potency [2] was “inactive”, the Potency [5] was “inactive” and the Potency [6] was “inactive”. The Potency [3] was “inactive”.
With `CCN(CC)CCCC(C)Nc1c2ccc(Cl)cc2nc2ccc(OC)cc12` (stereo not given) the Potency [2] was “inactive”.
In the case of `CCOC(=O)C(=O)c1csc(NC=O)n1`, the Potency [2] is reported as “inactive”, the Potency [5] is reported as “inactive” and the Potency [6] is reported as “inactive”. For the same compound, the Potency [3] was “inactive”.
With `CC(C)CC(=O)N[C@H](C(=O)N[C@H](C(=O)N[C@@H](CC(C)C)[C@@H](O)CC(=O)N[C@@H](C)C(=O)N[C@@H](CC(C)C)[C@@H](O)CC(=O)O)C(C)C)C(C)C` (Isovaleryl-VV[Sta]A[Sta]-OH) the Potency [2] was “inactive”, the Potency [5] was “inactive” and the Potency [6] was “inactive”. For the same compound, the Potency [3] was “inactive”.
In the case of `N[C@H](Cc1c[nH]c2ccccc12)C(=O)O`, the Potency [2] is reported as “inactive”, the Potency [5] is reported as “inactive” and the Potency [6] is reported as “inactive”. For the same compound, the Potency [3] was “inactive”.
For `COc1ccc(-c2cc(C(F)F)nn2-c2ccc(S(N)(=O)=O)cc2)cc1F`, the Potency [2] was “inactive”, the Potency [5] was “inactive” and the Potency [6] was “inactive”. The Potency [3] was “inactive”.
For `C[C@H]1[C@H]2CC[C@H]3[C@@H]4CC=C5C[C@@H](N(C)C)CC[C@]5(C)[C@H]4CC[C@]23CN1C`, the Potency [2] was “inactive”, the Potency [5] was “inactive” and the Potency [6] was “inactive”. The Potency [3] was “inactive”.
With `CN1CCC(=C2c3ccccc3CCc3sccc32)CC1` the Potency [2] was “inactive”, the Potency [5] was “inactive” and the Potency [6] was “inactive”. For the same compound, the Potency [3] was “inactive”.
With `O=C(Nc1ccc(C(=O)O)c(O)c1)c1ccccc1` the Potency [2] was “inactive”, the Potency [5] was “inactive” and the Potency [6] was “inactive”. For the same compound, the Potency [3] was “inactive”.
In the case of `Nc1cc(C(F)(F)F)ccc1S`, the Potency [2] is reported as “inactive”, the Potency [5] is reported as “inactive” and the Potency [6] is reported as “inactive”. The Potency [3] was “inactive”.
